In PubChem BioAssay (NCI):
About 83,000 compounds went through this panel and 20% of them were active in at least one assay; those are over-represented in the sample as a whole.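 Single-dose data. Exposure time 48 hours. Values below 10 considered active.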 Unmarked numbers belong to inactive results. Active and inactive are the calls of the source.

Key:
Experiment in all cases: NCI-60 one-dose screen, 48 h (100 = growth as untreated, 0 = no growth, -100 = all killed)
Details in all cases: 10 µM
[1] = system: NCI-H23 lung
[2] = system: NCI-H226 lung
[3] = system: NCI-H322M lung
[4] = system: HOP-62 NSCLC
[5] = system: NCI-H460 lung
[6] = system: NCI-H522 lung
[7] = system: A549/ATCC NSCLC
[8] = system: 786-0 renal
[9] = system: COLO 205 colon
[10] = system: DU-145 prostate
[11] = system: K-562 leukemia
[12] = system: MALME-3M melanoma
[13] = system: MDA-MB-231 breast
[14] = system: RXF 393 renal
[15] = system: SF-268 CNS
[16] = system: SF-295 CNS
[17] = system: SF-539 CNS
[18] = system: UACC-257 melanoma
[19] = system: M14 melanoma
[20] = system: HCT-15 colon

Row | Structure (SMILES) | growth [1] [%] | growth [2] | growth [3] [%] | growth [4] | growth [5] | growth [6] | growth [7] | growth [8] | growth [9] | growth [10] | growth [11] | growth [12] | growth [13] [%] | growth [14] | growth [15] | growth [16] | growth [17] | growth [18] | growth [19] | growth [20]
1 | O=C(N/N=C/c1ccccc1)C(Oc1ccccc1)c1ccccc1 (stereo not given) | 89.1 | 97.5% | 94.2 | 95% | 94.5% | 65.5% | 111% | 107% | 109% | 107% | 79% | 71.8% | 102 | 100% | 97.1% | 93.7% | 93.7% | 96.7% | 95.6% | 91.9%
2 | O=C(CCCCCCC(=O)Nc1cccnc1)NO | 57.9 | 86.5% | 27.7 | 39.5% | 39.9% | -12.8% (active) | 66.2% | 70.4% | 113% | 40.1% | 5.89% (active) | -23.1% (active) | 66.4 | 17.6% | 41.5% | 73.6% | 50% | 78.4% | 29.6% | 93.1%
3 | COc1ccccc1/C=C/C(=O)c1ccccc1 | 84.7 | 85% | 91.9 | 88.3% | 90% | 62.7% | 67% | 98.4% | 84.8% | 87.6% | 6.19% (active) | 90.8% | 80.5 | 92% | 87.9% | 101% | 92% | 94.3% | 85.7% | 61.6%
4 | CCCCCCCNc1nc(C=O)ncc1-c1ccc(C(F)(F)F)cc1 | 99.8 | 98% | 84.4 | 101% | 103% | 80.1% | 96.4% | 97% | 95.8% | 106% | 89.4% | 86.8% | 117 | 97% | 98.8% | 103% | 107% | 107% | 102% | 97.6%
5 | N#Cc1cccc(OCc2nc(N)nc(N)c2-c2ccc(Cl)c(Cl)c2)c1 | 32.9 | 46.7% | 24.7 | 35.9% | 11.5% | 8.77% (active) | 7.65% (active) | 19.4% | 34.1% | 25.3% | 14.6% | 33.6% | 51.4 | 43.7% | 28.4% | -7% (active) | 22.6% | 11.1% | 23.2% | 17.7%
6 | S=c1[nH]ccn1-c1c(Cl)cccc1Cl | 100 | 98.6% | 102 | 93.5% | 101% | 11% | 28.9% | 98.8% | 115% | 125% | 103% | 109% | 102 | 106% | 118% | 99.1% | 94.4% | -4.51% (active) | 98.1% | 100%
7 | COc1ccc(OC)c(/C=C/c2nc(SC)n(-c3ccc(Cl)cc3)n2)c1 | 59.7 | 70.9% | 73.3 | 90.3% | 85.2% | 81.6% | 64.8% | 86.8% | 78.1% | 93.9% | 30.7% | 44.8% | 91.7 | 59.7% | 91.7% | 46.8% | 88.5% | 87.3% | 60% | 58.9%
8 | COc1ccc(-c2nc(-c3nc4ccc(Cl)cc4[nH]3)c3ccccn23)cc1 | 84.1 | -45.7% (active) | 54.6 | -77.9% (active) | -24.1% (active) | -3.06% (active) | -37.4% (active) | -72.7% (active) | 76% | 25.6% | 55.8% | -10.8% (active) | 11.8 | -54.8% (active) | -8.4% (active) | 6.74% (active) | -13.7% (active) | 49.4% | 62.3% | 62.8%
9 | C=C(NC(=O)C(=C)NC(=O)c1csc(C2=NC3c4csc(n4)C4NC(=O)c5csc(n5)C(C(C)(O)C(C)O)NC(=O)C5CSC(=N5)/C(=C/C)NC(=O)C(C(C)O)NC(=O)c5csc(n5)C3(CC2)NC(=O)C(C)NC(=O)C(=C)NC(=O)C(=C)NC(=O)C(C(C)C)NC2C=Cc3c(C(C)O)cc(nc3C2O)C(=O)OC4C)n1)C(N)=O (stereo not given) | 11.1 | -26.3% (active) | 45.9 | 2.24% (active) | 1.43% (active) | -39.1% (active) | 31.7% | -10.4% (active) | -70.2% (active) | -23% (active) | -11.3% (active) | -64.6% (active) | 29.7 | 16.9% | 21.5% | 26.6% | -22.5% (active) | 24.2% | -29.5% (active) | -23.7% (active)
10 | CCOC(=O)N1C/C(=C/c2ccc(OC)cc2)C(=O)/C(=C/c2ccc(OC)cc2)C1 | 46.3 | 23.8% | 71.1 | 29.5% | 42% | 39% | 21.4% | -2.34% (active) | 24.5% | 17.7% | -2.17% (active) | 34.2% | 30.6 | -44.4% (active) | 38.2% | 24.5% | 39.4% | 42.9% | -40.8% (active) | 3.06% (active)
